Sfp PPTase inh – qHTS Assay for Inhibitors of Bacillus subtilis Sfp phosphopantetheinyl transferase (PPTase); Potency, µM, usual class: inhibitors; AID 1490, 2009; 310,000 tested, 3.5% active; Biochemical Sfp PPTase activity, qHTS;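 also: the enzyme is Sfp with the accession as filed and its product quenches rhodamine fluorescence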
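With Hepes-Na pH 7.6 buffer containing 10 mM MgCl2, Sfp (15 nM) modified BHQ-2-YbbR (12.5 uM) using rhodamine-CoA (5 uM). Two reads 30 minutes apart at 525/598 nm yielded each well's rate.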
JMJD2A Tudor inh – qHTS Assay for Inhibitors of JMJD2A-Tudor Domain | Lysine-specific demethylase 4A (Homo sapiens), O75164 | AlphaScreen JMJD2A-Tudor / H3K4me3 peptide binding | Potency, µM (highest dose often 114 µM), hits mostly inhibitors | 390,000 tested, 4.4% active; also: nearly all actives have a fitted effect of over 50% in size
HP1b binding inh – HTS for Inhibitors of HP1-beta Chromodomain Interactions with Methylated Histone Tails; Chromobox protein homolog 1 (Homo sapiens), P83916; AlphaScreen HP1-beta / biotin-H3K9me3 peptide binding; Potency, µM (top dose mostly 114 µM), most hits filed as inhibitors; 390,000 tested, 0.56% active; also: nearly all actives have a fitted effect of over 70% in size
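AlphaScreen: HP1-beta (50 nM) preformed 30 min with biotin-H3(1-18)K9me3 peptide (50 nM) in PBS pH 7.4, 0.01% Tween-20. Compound added for 30 min at RT, then streptavidin donor/nickel chelate acceptor beads (10 ug/mL) for 30 min.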
BAZ2B block – qHTS Assay for Inhibitors of BAZ2B; Bromodomain adjacent to zinc finger domain protein 2B (Homo sapiens), Q9UIF8; AlphaScreen BAZ2B-H3K14Ac peptide displacement; Potency, µM (doses to about 114 µM), actives largely listed as inhibitors; 360,000 tested, 4.4% active; AID 504333, 2011; also: nearly all actives have a fitted effect of over 60% in size
Target sequence (Q9UIF8 whole entry, looked up, the tested form may be a part): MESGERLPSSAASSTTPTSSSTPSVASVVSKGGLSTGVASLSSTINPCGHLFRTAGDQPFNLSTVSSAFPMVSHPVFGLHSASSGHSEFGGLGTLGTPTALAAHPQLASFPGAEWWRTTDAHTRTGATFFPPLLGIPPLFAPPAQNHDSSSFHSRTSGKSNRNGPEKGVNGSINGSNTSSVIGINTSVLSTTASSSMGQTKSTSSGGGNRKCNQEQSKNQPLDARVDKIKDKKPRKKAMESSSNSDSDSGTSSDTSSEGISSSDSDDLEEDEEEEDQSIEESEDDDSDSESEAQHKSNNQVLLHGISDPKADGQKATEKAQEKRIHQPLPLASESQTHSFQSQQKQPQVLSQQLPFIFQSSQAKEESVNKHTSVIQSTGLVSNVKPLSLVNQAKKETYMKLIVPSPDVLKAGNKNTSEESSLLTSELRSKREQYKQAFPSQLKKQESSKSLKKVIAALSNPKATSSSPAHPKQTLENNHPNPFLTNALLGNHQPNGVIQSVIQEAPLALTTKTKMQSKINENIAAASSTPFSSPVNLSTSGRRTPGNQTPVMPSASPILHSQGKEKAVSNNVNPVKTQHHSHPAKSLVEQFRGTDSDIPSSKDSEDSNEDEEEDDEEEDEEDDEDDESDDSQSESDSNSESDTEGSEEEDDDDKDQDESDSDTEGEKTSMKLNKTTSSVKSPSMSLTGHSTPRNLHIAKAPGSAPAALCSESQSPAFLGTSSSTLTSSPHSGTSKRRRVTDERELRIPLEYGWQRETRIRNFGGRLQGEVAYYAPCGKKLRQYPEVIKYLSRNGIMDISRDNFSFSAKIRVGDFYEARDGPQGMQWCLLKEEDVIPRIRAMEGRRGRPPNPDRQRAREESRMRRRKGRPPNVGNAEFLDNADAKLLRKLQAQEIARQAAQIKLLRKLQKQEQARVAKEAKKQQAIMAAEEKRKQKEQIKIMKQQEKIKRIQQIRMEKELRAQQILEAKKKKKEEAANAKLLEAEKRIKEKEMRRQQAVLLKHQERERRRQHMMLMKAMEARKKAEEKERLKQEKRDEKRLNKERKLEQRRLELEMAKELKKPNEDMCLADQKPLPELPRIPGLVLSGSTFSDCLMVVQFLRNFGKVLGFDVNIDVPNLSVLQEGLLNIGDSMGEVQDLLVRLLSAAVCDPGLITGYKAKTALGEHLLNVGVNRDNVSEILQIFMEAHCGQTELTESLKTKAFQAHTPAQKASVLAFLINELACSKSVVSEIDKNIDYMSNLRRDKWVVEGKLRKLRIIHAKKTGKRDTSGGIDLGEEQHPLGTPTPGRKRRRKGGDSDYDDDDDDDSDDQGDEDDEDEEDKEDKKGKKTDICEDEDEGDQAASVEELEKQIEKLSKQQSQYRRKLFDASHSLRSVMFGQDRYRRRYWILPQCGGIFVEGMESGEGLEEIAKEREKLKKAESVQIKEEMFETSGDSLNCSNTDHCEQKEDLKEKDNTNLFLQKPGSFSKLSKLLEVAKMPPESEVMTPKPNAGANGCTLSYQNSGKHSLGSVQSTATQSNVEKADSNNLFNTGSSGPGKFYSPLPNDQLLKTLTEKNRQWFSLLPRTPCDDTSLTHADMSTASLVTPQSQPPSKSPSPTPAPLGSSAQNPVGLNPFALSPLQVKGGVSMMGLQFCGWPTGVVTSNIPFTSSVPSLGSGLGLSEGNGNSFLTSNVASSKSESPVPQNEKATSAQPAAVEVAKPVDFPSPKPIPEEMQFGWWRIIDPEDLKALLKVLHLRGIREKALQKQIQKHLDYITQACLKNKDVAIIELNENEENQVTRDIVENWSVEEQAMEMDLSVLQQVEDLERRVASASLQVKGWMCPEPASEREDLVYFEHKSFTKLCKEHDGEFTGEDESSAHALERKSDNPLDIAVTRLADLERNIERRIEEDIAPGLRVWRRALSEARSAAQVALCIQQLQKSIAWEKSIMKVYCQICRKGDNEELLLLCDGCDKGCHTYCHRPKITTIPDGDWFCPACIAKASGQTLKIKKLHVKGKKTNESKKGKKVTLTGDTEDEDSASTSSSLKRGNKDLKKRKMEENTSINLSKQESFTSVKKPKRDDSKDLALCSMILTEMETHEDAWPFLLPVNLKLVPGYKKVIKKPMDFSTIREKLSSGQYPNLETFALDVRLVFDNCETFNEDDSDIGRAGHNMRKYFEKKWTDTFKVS
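Compounds, titrated to a top concentration of 110 uM, were incubated 30 min at room temperature with preformed BAZ2B/acetyl-K14 H3 peptide complex (50 nM each). Proximity signal was measured by AlphaScreen after 20 min with beads.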
G9a inh – qHTS Assay for Inhibitors of Histone Lysine Methyltransferase G9a; Histone-lysine N-methyltransferase EHMT2 (Homo sapiens), Q96KQ7; G9a H3K9 monomethylation, AlphaScreen, 2 h; Potency, µM (top dose mostly 102 µM), usual class: inhibitors; 350,000 tested, 8.8% active; AID 504332, 2011; also: nearly all actives have a fitted effect of over 75% in size
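Using a bead-based AlphaScreen, monomethylated H3K9 product from 2 h room-temperature reactions (G9a 20 nM, peptide 500 nM, SAM 20 uM) was detected with 0.5 ug/mL rabbit anti-H3K9me1 antibody.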
L3MBTL1 inh – qHTS Assay for the Inhibitors of L3MBTL1; Lethal(3)malignant brain tumor-like protein 1 (Homo sapiens), Q9Y468; AlphaScreen L3MBTL1–H3K9me1 peptide binding; Potency, µM (titrated, usually from 57.1 µM), most hits filed as inhibitors; 230,000 tested, 0.66% active; also: nearly all actives have a fitted effect of over 60% in size
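AlphaScreen assay: L3MBTL1 (50 nM final) was preincubated 30 min at room temperature with biotinylated H3(1-15)K9me1 peptide (75 nM final), then 30 min with library compounds; streptavidin donor and nickel chelate acceptor beads (10 ug/mL final) added, 30 min dark.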
A number is an active result; n = inactive; u = inconclusive; x = not tested or not shown; [ ] = another dose, or the depositor's remark. Shown are actives, neighbours in structure and some others; about 12% of the full set was active somewhere. Calls follow the shape of the dose curve; as a rule, active = well fitted curve in the direction sought with a large enough effect; inconclusive = small, poorly fitted or top-dose-only effect, or another doubt; inactive = no such curve, though single readings can be large; an effect the other way counts as inactive or inconclusive.

SMILES	Sfp PPTase inh	JMJD2A Tudor inh	HP1b binding inh	BAZ2B block	G9a inh	L3MBTL1 inh
CCCc1cc(=O)[nH]c(Nc2ccc(C)c(O)c2)n1	x	n	n	n	u	x
CCOC(=O)c1sc2nc(SCC(=O)NCc3ccco3)n(Cc3ccccc3)c(=O)c2c1C	n	n	n	n	n	n
CCN(CC)c1ccc(/C=N/Nc2nc3ccccc3[nH]2)c(O)c1	n	50µM	n	40µM	u	x
COC(=O)c1sc2cccc(F)c2c1S(=O)(=O)N1CCN(c2cccc(C)c2)C(C)C1 (stereo not drawn)	x	n	n	n	n	x
O=S(=O)(Nc1cccc2cccnc12)c1ccccc1O	n	32µM	x	x	x	x
Cc1ccc(CNC(=O)CCC2CCCN(Cc3cccc4ncccc34)C2)o1 (stereo not drawn)	n	n	n	n	n	n
CCCCOc1cccc(C2c3c(-c4cc(C)ccc4O)n[nH]c3C(=O)N2CCOC)c1 (stereo not drawn)	x	u	n	n	n	x
N#C/C(=C/c1cc[nH]c1)C(N)=S	n	n	n	n	u	x
c1ccc(-c2cnc(-c3ccccn3)nn2)cc1	x	14µM	n	x	x	x
CCOC(=O)N1CCN(CC(=O)c2ccc3c(c2)CCN3C(C)=O)CC1	n	n	n	n	31.6µM	x
COc1ccc(C(=O)c2c(C(F)(F)F)oc3c2C(=O)c2ccccc2C3=O)cc1OC	n	u	u	u	14µM	x
COc1ccc(-c2nc3ccc(NC(C)=O)cc3c(=O)n2Cc2ccccc2)cc1COc1ccc(NC(C)=O)cc1	x	u	n	x	x	x
Cc1cccc(CNC(=O)CCCn2c(=O)c3cccn3c3ccc(F)cc32)c1	x	n	n	n	n	x
COC(Cc1ccccc1N1CCCC1=O)OC	n	n	n	u	56µM	n
CN(C)c1ccc(C2(c3ccc(N(C)C)cc3)OC(=O)c3cc(N)ccc32)cc1	n	28µM	16µM	18µM	n[2.33 µM]	x
COC(=O)c1nc(NC(C)=O)n[nH]1	n	x	x	n	15.8µM	n
Fc1ccc(CCNc2ncnc3nc[nH]c23)cc1	x	n	n	x	x	x
COc1ccc(CCN2CN(S(=O)(=O)c3ccccc3)c3nc4ccccc4nc32)cc1	n	n	n	n	u	n
COc1ccccc1CNC(=O)c1ccc(Cn2c(SCc3ccccc3)nc3cccnc32)cc1	x	n	n	n	n	x
CCC(=O)NC(=S)NNC(=O)COc1ccc(Br)cc1	n	n	n	n	8.91µM	n
Cc1cc(C)c(S(=O)(=O)N2CCC(N3CCN(Cc4ccccc4)C(=O)C3=O)CC2)c(C)c1	x	n	n	n	n	x
O=C1CN(C(=O)/C=C/c2ccco2)c2ccccc2N1	u	n	n	u	u	n
CCOCCc1nnc(NC(=O)C(=O)c2cc(C)n(-c3cccc(Cl)c3)c2C)s1	x	n	n	n	n	x
CCN(CC)CCN(C(=O)c1ccc2ccccc2c1)c1nc2ccc(F)cc2s1	n	u	n	n	45µM	x
O=C(Nc1ccccc1)C1CCN(c2nccs2)CC1	n	n	n	n	50µM	n
SMILES	Sfp PPTase inh	JMJD2A Tudor inh	HP1b binding inh	BAZ2B block	G9a inh	L3MBTL1 inh
COc1cccc([C@@H]2Oc3ccc(OC)cc3C[C@H]2OC(=O)N[C@H]2CCCc3ccccc32)c1	n	x	x	x	x	x
C=CCn1c(SC)nnc1-c1cccc([N+](=O)[O-])c1	n	n	n	n	n	n
CC(=O)Nc1ccc(S(=O)(=O)Nc2cccc3[nH]ncc23)cc1	n	n	n	n	n	n
Cc1ccc(NC(=O)CN(CCc2ccccc2)S(=O)(=O)c2ccccc2)c(C)c1	x	n	n	n	n	x
COc1ccc2[nH]c3c(=S)nc[nH]c3c2c1	50.1µM	1.58µM	n	n	3.55µM	n
Cc1ccc2nc(-c3ccsc3)c(Nc3ccc(C(C)C)cc3)n2c1	x	n	n	n	n	x
Cc1nc2nc(SCC(=O)N3CCOCC3)nn2c(C)c1Cc1c(F)cccc1Cl	u	n	n	n	22µM	n
